Data from PubChem BioAssay (NCATS).
Inconclusive results are not listed. Activity calls are given as the source filed them. Unless noted, calls come from the whole dose curve; as a rule, active = well fitted inhibition curve with a large enough effect; inconclusive = small, poorly fitted or top-dose-only effect; inactive = no such curve, though single readings can be large or run the other way.

Assay: S16 Schwann cell PMP22 intronic element firefly luciferase assay (AID 624032); note: nearly all actives have a fitted effect of over 30% in size;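 for activity change, negative = inhibition: plate controls were DMSO for no effect and PTC124 positive control mean for full effect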
Details: S16 rat Schwann cells, PMP22 element FLuc, 24 h; series mostly up to 57.5 µM; activity change, negative = inhibition: at the top concentration
How it was run: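 Rat S16 Schwann cells stably carrying a PMP22 intronic element-driven Fluc reporter were seeded overnight, then exposed to compounds for 24 h at 37 °C. Luminescence was normalized to PTC124 (positive control) and DMSO (0% activity).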
Potency is the fitted concentration of half-maximal effect.

Row | SMILES | activity change, negative = inhibition | Potency
1 | CCN(CCO)CCCC(C)Nc1ccnc2cc(Cl)ccc12 (stereo not given) | -0.994% (inactive) | 
2 | COC(=O)C1=C(C)NC(C)=C(C(=O)OCCCN2CCC(c3ccccc3)(c3ccccc3)CC2)C1c1cccc([N+](=O)[O-])c1 (stereo not given) |  | 10.2 µM (active)
3 | CCCOc1ccc2nc(NC(=O)OC)[nH]c2c1 | 36.4% (inactive) | 
4 | Cc1c(C(=O)NN2CCCCC2)nn(-c2ccc(Cl)cc2Cl)c1-c1ccc(Cl)cc1 |  | 18.1 µM (active)
5 | O=C(O)c1cc(=O)c2c(OCC(O)COc3cccc4oc(C(=O)O)cc(=O)c34)cccc2o1 | -2.61% (inactive) | 
6 | C[C@]12CCC(=O)C=C1CC[C@@H]1[C@H]2[C@@H](O)C[C@@]2(C)[C@H]1CC[C@]2(O)C(=O)CO | -8.45% (inactive) | 
7 | CN1C(C(=O)Nc2ccccn2)=C(O)c2sccc2S1(=O)=O | -8.26% [at 25.7 µM] (inactive) | 
8 | O=C(CS(=O)Cc1ccco1)NCC=CCOc1cc(CN2CCCCC2)ccn1 (stereo not given) | 0.447% (inactive) | 
9 | CCCCCCCCOc1ccccc1C(=O)Nc1ccc(C(=O)OCC[N+](C)(CC)CC)cc1 | -0.994% (inactive) | 
10 | CCN(CC)CCOc1ccc(Cc2ccccc2)cc1 | 1.21% (inactive) | 
11 | COc1ccc(C2(C#N)CCC(C(=O)O)CC2)cc1OC1CCCC1 (stereo not given) | 3.76% (inactive) | 
12 | Nc1cccc2c1CN(C1CCC(=O)NC1=O)C2=O (stereo not given) | -5.04% (inactive) | 
13 | O=P(O)(O)C(O)(Cn1ccnc1)P(=O)(O)O | 8.73% (inactive) | 
14 | CC1=C(C)C(=O)C(C(CCCCCC(=O)O)c2ccccc2)=C(C)C1=O (stereo not given) | -9.68% (inactive) | 
15 | C[Se]CCC(N)C(=O)O (stereo not given) | -18.3% (inactive) | 
16 | Cc1cc(C2CCCCC2)n(O)c(=O)c1 |  | 1.55 µM (active)
17 | Cc1ncc([N+](=O)[O-])n1CC(C)O (stereo not given) | 13.9% (inactive) | 

Assay: S16 Schwann cell PMP22 intronic element beta-lactamase assay (AID 624044; calls by dose curve; note: nearly all actives have a fitted effect of over 15% in size;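 for ratio activity, negative = inhibition: 0% = DMSO and -100% = potassium clavulanate positive control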)
Details: S16 rat Schwann cells, PMP22 element beta-lactamase FRET, 24 h; series mostly up to 38.3 µM; ratio activity, negative = inhibition: at the top concentration
How it was run: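 Rat S16 Schwann cells with beta-Lac driven by a PMP22 intronic element, compound-treated 24 h at 37 °C. LiveBLAzer FRET B/G read: 460 nm normalized to potassium clavulanate vs DMSO; 535 nm FRET as viability; concentration-effect curves classified.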

Row | SMILES | ratio activity, negative = inhibition | Potency
18 | O=C(OC1C[C@H]2CC[C@@H](C1)[N+]21CCCC1)C(O)(c1ccccc1)c1ccccc1 (stereo not given in full) | -0.887% (inactive) | 
19 | CC[C@]1(O)C[C@H]2CN(CCc3c([nH]c4ccccc34)[C@@](C(=O)OC)(c3cc4c(cc3OC)N(C=O)[C@H]3[C@@](O)(C(=O)OC)[C@H](OC(C)=O)[C@]5(CC)C=CCN6CC[C@]43[C@@H]65)C2)C1 |  | 0.282 µM (active)
20 | CCOC(=O)c1c(C)n(C)c2ccc(O)cc12 | -5.02% (inactive) | 
21 | O=C(O)c1cn(-c2ccc(F)cc2)c2cc(N3CCNCC3)c(F)cc2c1=O | 1% (inactive) | 
22 | CCCCCCCCCCCCCCCCCCCCCCO | 1.18% (inactive) | 
23 | CCOc1cc(CC(=O)N[C@@H](CC(C)C)c2ccccc2N2CCCCC2)ccc1C(=O)O | -4.9% [at 17.1 µM] (inactive) | 
24 | C[C@H](Cn1cnc2c(N)ncnc21)OCP(=O)(O)O | -9.97% (inactive) | 
25 | CCN(CCO)CCCC(C)Nc1ccnc2cc(Cl)ccc12 (stereo not given) | -12.6% (inactive) | 
26 | C[C@]12CCC(=O)C=C1CC[C@@H]1[C@H]2[C@@H](O)C[C@@]2(C)[C@H]1CC[C@]2(O)C(=O)CO | -2.3% (inactive) | 
27 | CCCCCCCCOc1ccccc1C(=O)Nc1ccc(C(=O)OCC[N+](C)(CC)CC)cc1 | -2.98% (inactive) | 
28 | O=P(O)(O)C(O)(Cn1ccnc1)P(=O)(O)O | 5.24% (inactive) | 
29 | CC1=C(C)C(=O)C(C(CCCCCC(=O)O)c2ccccc2)=C(C)C1=O (stereo not given) | 9.96% (inactive) | 
30 | C[Se]CCC(N)C(=O)O (stereo not given) | 4.04% (inactive) | 
